EPAC2 ag – activates human EPAC2 exchange factor. Potency, µM (series often up to 154 µM), for the others: top-dose activation, usual class: activators. EPAC2 activation, biochemical qHTS; response scale: 100% = 6.5 mM cAMP response. AID 720711. 360,000 tested, 0.079% active; further: nearly all actives have a fitted effect of over 50% in size
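In this primary screen, activation is scored as increased exchange of BODIPY-GDP from Rap1B by 100 nM EPAC2, with 50 uM GDP as competitor. Signal is normalized to the 6.5 mM cAMP agonist control.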
EPAC2 antagonist – blocks human EPAC2 exchange factor. 360,000 tested, 0.18% active. AID 720708. EPAC2 GEF exchange of Rap1B-BODIPY-GDP, fluorescence. Q8WZA2. Potency, µM (doses to about 114 µM), inactives show at the top dose activity, negative = inhibition, most hits filed as inhibitors; further: on the % scale 0 is the no-effect control and ±100 the full control effect; nearly all actives have a fitted effect of over 45% in size
HEK293 tox – cytotoxicity in counter-screen for GLP-1R inverse agonists; HEK293 cAMP-luciferase reporter cells, luminescence, 24 h; Potency, µM (highest dose often 38.3 µM), without a hit: at the highest dose activity change, negative = inhibition, actives largely listed as inhibitors; 410,000 tested, 0.13% active; AID 624418;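 further: loss of luciferase light is scored as toxicity; on the % scale 0 is the no-effect control and ±100 the full control effect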
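Compound-treated cells are incubated 24 hr at 37 deg C under 5% CO2 after a 12 hour attachment period, then luciferase detection reagent is added and luminescence is measured following 12 min at room temperature; lowered signal indicates toxicity.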
EPAC1 ag – activates human EPAC1 exchange factor; O95398; EPAC1 agonist qHTS, biochemical assay; response scale: 100% = response to 6.5 mM cAMP; Potency, µM (highest dose often 154 µM), inactives show at the highest dose activation, usual class: activators; 360,000 tested, 0.073% active; AID 720707; further: nearly all actives have a fitted effect of over 60% in size
Target sequence (O95398 whole entry, looked up): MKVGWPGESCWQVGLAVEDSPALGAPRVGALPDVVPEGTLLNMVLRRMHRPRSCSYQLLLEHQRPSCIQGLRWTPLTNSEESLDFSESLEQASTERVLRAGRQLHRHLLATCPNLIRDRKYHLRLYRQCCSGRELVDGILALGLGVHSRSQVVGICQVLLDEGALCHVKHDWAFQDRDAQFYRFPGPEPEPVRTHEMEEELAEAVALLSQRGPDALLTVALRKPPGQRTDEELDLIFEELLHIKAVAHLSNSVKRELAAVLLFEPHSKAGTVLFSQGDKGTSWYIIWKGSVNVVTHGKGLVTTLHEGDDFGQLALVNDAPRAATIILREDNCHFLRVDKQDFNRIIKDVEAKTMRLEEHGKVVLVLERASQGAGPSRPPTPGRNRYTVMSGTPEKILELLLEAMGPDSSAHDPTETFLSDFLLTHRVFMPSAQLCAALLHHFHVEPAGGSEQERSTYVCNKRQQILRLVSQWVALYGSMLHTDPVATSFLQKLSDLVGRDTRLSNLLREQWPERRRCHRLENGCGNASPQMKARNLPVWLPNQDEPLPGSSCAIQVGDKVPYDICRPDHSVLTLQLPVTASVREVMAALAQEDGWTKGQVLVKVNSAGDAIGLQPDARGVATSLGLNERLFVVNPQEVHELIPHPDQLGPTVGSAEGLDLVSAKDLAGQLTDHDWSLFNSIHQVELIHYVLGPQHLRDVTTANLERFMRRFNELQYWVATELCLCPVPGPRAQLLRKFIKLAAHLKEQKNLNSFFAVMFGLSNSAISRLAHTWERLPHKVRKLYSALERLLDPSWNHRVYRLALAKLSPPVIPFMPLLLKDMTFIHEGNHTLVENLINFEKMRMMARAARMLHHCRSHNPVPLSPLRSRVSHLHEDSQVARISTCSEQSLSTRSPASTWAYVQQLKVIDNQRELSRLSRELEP
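Compounds were pinned as a concentration titration into mixtures of EPAC1 (100 nM), BODIPY-GDP-loaded Rap1B (250 nM) and GDP (50 uM). After 5 min at room temperature, fluorescence was followed for 30 min; activity was scaled to 6.5 mM cAMP.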
EPAC1 antagonist – EPAC1 (human) antagonism; 360,000 tested, 0.14% active; Potency, µM (titrated, usually from 115 µM), without a hit: top-dose activity change, negative = inhibition, most hits filed as inhibitors; AID 720709; EPAC1 GEF assay, Rap1b-BODIPY-GDP exchange fluorescence;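 further: plate controls were vehicle for no effect and positive control for full effect; nearly all actives have a fitted effect of over 50% in size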
USP1 inh – inhibitors of human USP1/UAF1 deubiquitinase; O94782; recombinant USP1/UAF1, Ub-Rhodamine cleavage fluorescence; Potency, µM (titrated, usually from 57.1 µM), without a hit: at the highest dose activity change, negative = inhibition, most hits filed as inhibitors; 390,000 tested, 0.23% active; AID 743255; further: on the % scale 0 is the no-effect control and ±100 the full control effect; nearly all actives have a fitted effect of over 60% in size
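USP1/UAF1 complex at 1 nM was preincubated with compound for 15 min at room temperature, then Ub-Rho substrate (150nM final) was added. Fluorescence (480/540 nm) was read kinetically, 6 reads every 60 seconds.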
Active calls of the source: *; i = inactive; ? = inconclusive; . = no result shown; [ ] = another dose, or the depositor's remark. Shown are actives, neighbours in structure and some others; about 0.55% of the full set was active somewhere. The call rests on the fitted dose curve; in most records, active means well fitted curve in the direction sought with a large enough effect; inconclusive means small, poorly fitted or top-dose-only effect, or another doubt; inactive means no such curve, though single readings can be large; an effect the other way counts as inactive or inconclusive. Potency means the concentration at half of the fitted maximal effect.

SMILES	EPAC2 ag	EPAC2 antagonist	HEK293 tox	EPAC1 ag	EPAC1 antagonist	USP1 inh
Cc1nn(C)c(=O)n1-c1ccccc1	1%	-1%	9%	-3%	-9%	-7%
Cn1c(=O)c2c(n3c4ccccc4nc13)NC(=O)CC2c1ccccc1F (centres undefined)	.	.	-1%	.	.	-2%
O=C(O)c1ccccc1NS(=O)(=O)c1ccc(N/N=C/c2ccc(O)c(O)c2)c([N+](=O)[O-])c1	-25%	56µM*	?	-14%	16µM*	?
COCCNC(=S)N/N=C(\C)c1ccc(OC)cc1	-4%	-1%	?	2%	-17%	-19%
O=C(N/N=C/c1ccc(-c2ccc(Cl)c(C(=O)O)c2)o1)c1cc2c(ccc3ccccc32)o1	28%	17%	181%	11%	40µM*	-22%
COc1ccc(OC)c(NC(=O)c2cc(-c3ccc(Cl)s3)nc3ccccc23)c1	.	.	1%	.	.	?
CCOCCCNc1nc2c(C)cccn2c(=O)c1/C=C1\SC(=S)N(CC(C)C)C1=O	112µM*	-2%	21%	9%	1%	?
COc1cc(CCNC2=CC(=O)c3ncccc3C2=O)ccc1O	-4%	-5%	?	-2%	-5%	18µM*
Cc1cc(C)c2nc(C(F)(F)F)nc(N3CC(C)OC(C)C3)c2c1 (centres undefined)	-2%	10µM*	0%	2%	-9%	-10%
N#CC(C(=O)NCc1ccco1)c1nc2ccccc2nc1N1CCOCC1 (centres undefined)	16%	?	68%	-33%	79µM*	-4%
O=C(/C=C/c1ccccc1)N1CCN(Cc2cc(=O)n3nc(-c4ccccc4Cl)sc3n2)CC1	.	.	-9%	.	.	-21%
CCc1ccc(NC(=O)Nc2ccccc2OCc2cc(=O)n3ccccc3n2)cc1	.	.	-7%	.	.	-19%
CC(=O)c1sc(NC(=O)CS(=O)(=O)c2ccc(F)cc2)nc1C	-2%	-8%	18%	7%	-6%	-21%
Cc1ccc(/C=C2\S/C(=N/S(=O)(=O)c3cccs3)NC2=O)cc1	-8%	?	-2%	-9%	40µM*	?
CCc1ccc2c(c1)C(=O)c1ccccc1C2=O	-2%	3%	-8%	-7%	-14%	-20%
CCOc1cc(CNc2ccc(O)cc2)cc(Cl)c1OCc1ccccc1	.	.	-8%	.	.	28µM*
O=c1cc2oc3cc(O)c(O)cc3c(-c3ccccc3[N+](=O)[O-])c-2cc1O	5%	?	?	0%	79µM*	?
COc1ccc(/C(N)=N/OC(=O)c2ccc(C)c([N+](=O)[O-])c2)cc1	10µM*	5%	1%	-4%	-4%	-18%
COc1ccc(/C=C2\SC(c3ccc(C)cc3)=NC2=O)cc1OC	-20%	7%	8%	4%	15%	16µM*
CCc1cccc(CC)c1N(COC)C(=O)Cn1c(C)nc2ccccc21	.	.	7%	.	.	38%
CN(CC(=O)Nc1ccccc1Sc1ccccc1)C1CCCCC1	25%	50µM*	20%	0%	?	-2%
COc1cc(/C=C2/C(=N)N3C(=NC2=O)SN=C3S(C)(=O)=O)ccc1OS(=O)(=O)c1ccc(C)cc1	1%	?	-7%	-4%	50µM*	-22%
COc1cccc(-c2ccc(C#N)c(OC(=O)c3ccc(Cl)cc3)n2)c1	6.3µM*	10%	12%	4%	11%	0%
COc1ccccc1CNC(=O)c1nnn(CC(=O)Nc2c(C)cccc2C)c1N	.	.	21%	.	.	?
CCc1ccc(C(=O)c2cn(CC(=O)NCCc3ccc(OC)c(OC)c3)c3nc(C)ccc3c2=O)cc1	.	.	4%	.	.	-1%
SMILES	EPAC2 ag	EPAC2 antagonist	HEK293 tox	EPAC1 ag	EPAC1 antagonist	USP1 inh
N#Cc1ccc(/C=C\c2nccc3c2[nH]c2ccccc23)cc1	12%	?	142%	?	-7%	22µM*
CCc1ccc2c(c1)c(=O)c(S(=O)(=O)c1ccc(F)cc1)cn2CC(=O)Nc1ccc(C)cc1C	.	.	3%	.	.	-10%
N#C/C(=C/c1ccc(O)c(O)c1)c1nc2ccccc2[nH]1	9%	?	-24%	-125%	89µM*	-10%
Cc1ccc(Cl)cc1NC(=O)Cn1c(=O)n(Cc2ccccc2)c(=O)c2oc3ccccc3c21	.	.	3%	.	.	-15%
O=C(O)c1ccccc1NS(=O)(=O)c1ccc(NN=Cc2cccc(Cl)c2)c([N+](=O)[O-])c1	-8%	?	-16%	-3%	50µM*	?
CN1C(=O)/C(=C\c2ccc(N(C)C)cc2)OC1=S	-5%	3%	66%	89µM*	23%	?
COc1cccc(NC2c3ccccc3C(=O)N2Cc2ccco2)c1 (centres undefined)	7%	-13%	-15%	0%	-19%	-13%
COc1cc(N2C(=O)C=CC2=O)ccc1N1C(=O)C=CC1=O	9%	6%	?	-7%	-26%	-15%
N/C(=N\OC(=O)c1cccc2ccccc12)c1ccccn1	2%	4%	4µM*	0%	2%	-8%
O=C1C=C(N(CCO)Cc2ccccc2)c2ccccc2C1=O	24%	?	6%[0.307 µM]	9%	45µM*	3.5µM*
CCOc1ccc(S(=O)(=O)Nc2cc(SCC(=O)O)c(O)c3ccccc23)cc1	11%	-4%	-6%	28%	89µM*	25µM*
Cn1cc(C(=O)C(=O)N2CCCCC2)c2ccccc21	?	i	-25%	40µM*	31%	-5%
COc1ccc(NC(=O)CCn2c(=O)c3cccn3c3cccnc32)c(OC)c1	.	.	0%	.	.	4%
O=C1/C(=C/C=C/c2ccco2)SC(=S)N1NS(=O)(=O)c1ccccc1	-1%	?	?	6%	100µM*	?
O=C(O)c1[nH]c2ccccc2c1C(c1cc(Cl)cc([N+](=O)[O-])c1O)c1c(C(=O)O)[nH]c2ccccc12	-4%	-7%	?	-5%	25µM*	32µM*
COc1ccccc1CNC(=O)c1c(O)nc2c(C)cccn2c1=O	.	.	5%	.	.	-9%
O=C(Cn1c(=O)n(Cc2ccco2)c(=O)c2sc3ccccc3c21)Nc1ccccc1C(F)(F)F	.	.	2%	.	.	-30%
Cc1ccc(S(=O)(=O)Nc2ccc(C(=O)N3CCCC3)cc2)cc1	0%	9%	38%	0%	-11%	-20%
Fc1cccc(NCc2ccccc2-c2nnc(-c3ccccc3Cl)o2)c1	.	.	-3%	.	.	?
COc1cc(NC(=O)CN(C)S(=O)(=O)c2ccc3c(c2)CCCC(=O)N3)cc(OC)c1OC	.	.	-1%	.	.	-21%

Assay outcomes deposited in PubChem by National Center for Advancing Translational Sciences (NCATS).
